Experimental data from PubChem BioAssay AID1159580 (chemical genetic matrix, 2015).
“And” between values parts separate entries of the source, which are not always exact repeats. Equal entries are not always repeated. The campaign covered roughly 5,500 compounds. About 2,000 (36%) were called active. Another 18% or so got no clear call; they are omitted. Rule as the data show it: active = normalized growth mostly below about 0.91 (no sharp cut-off); inconclusive = no clear call, values can overlap the other calls; inactive = mostly above about 0.92. The list shows a part of the results.

Assay: chemical genetic growth profiling, strain panel (AID 1159580);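 also: tested at 20 µM; growth read once vehicle control cultures reached saturation at 30 °C; 1 = growth at the plate median or of vehicle wells; lower values mean less growth of the strain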
Details: S. cerevisiae deletion strains, growth OD

Measured: normalized growth

CC1(C)C2CC(=O)O[C@@]3(C)C4=CC(=O)O[C@@H](c5ccoc5)[C@]4(C)CCC3[C@@]2(C)C=C[C@H]1O (stereo partly drawn)
inactive: locus YAL013W, strain DEP1, active compounds read low 0.997 | locus YAL021C, strain ccr4, active compounds read low 0.993 | locus YAL026C, strain drs2, active compounds read low 0.98 | locus YAL030W, strain snc1, active compounds read low 0.978 | locus YBL061C, strain skt5, active compounds read low 0.986 | locus YBR009C, strain hhf1, active compounds read low 0.991 | locus YBR021W, strain FUR4, active compounds read low 1.01 | locus YBR023C, strain chs3, active compounds read low 0.97 | locus YBR171W, strain sec66, active compounds read low 0.966 | locus YBR229C, strain ROT2, active compounds read low 1.01 | locus YBR231C, strain swc5, active compounds read low 0.985 | locus YBR279W, strain paf1, active compounds read low 0.985 | locus YCL011C, strain gbp2, active compounds read low 0.967 | locus YCL016C, strain dcc1, active compounds read low 1.01 | locus YCL029C, strain bik1, active compounds read low 0.989 | locus YCL061C, strain MRC1, active compounds read low 0.999 | locus YCL069W, strain vba3, active compounds read low 0.971 | locus YCR088W, strain abp1, active compounds read low 0.974 | locus YDL005C, strain med2, active compounds read low 0.975 | locus YDL035C, strain GPR1, active compounds read low 1.03 | locus YDL040C, strain nat1, active compounds read low 0.974 | locus YDL074C, strain BRE1, active compounds read low 1.01 | locus YDL101C, strain DUN1, active compounds read low 0.999 | locus YDL134C, strain PPH21, active compounds read low 1.01 | locus YDL185W, strain tfp1, active compounds read low 0.999 | locus YDL192W, strain arf1, active compounds read low 0.988 | locus YDR001C, strain nth1, active compounds read low 0.99 | locus YDR069C, strain doa4, active compounds read low 0.98 | locus YDR101C, strain arx1, active compounds read low 1 | locus YDR137W, strain rgp1, active compounds read low 1.01 | locus YDR159W, strain sac3, active compounds read low 0.953 | locus YDR162C, strain NBP2, active compounds read low 0.998 | locus YDR195W, strain ref2 0.961 | locus YDR297W, strain sur2, active compounds read low 0.983 | locus YDR318W, strain mcm21, active compounds read low 0.989 | locus YDR334W, strain swr1, active compounds read low 0.981 | locus YDR335W, strain msn5, active compounds read low 0.979 | locus YDR388W, active compounds read low 0.99 | locus YDR392W, strain spt3, active compounds read low 0.984 | locus YDR502C, strain sam2, active compounds read low 0.998 | locus YEL003W, strain gim4, active compounds read low 0.978 | locus YEL037C, strain rad23, active compounds read low 0.984 | locus YEL061C, strain CIN8 (second series), active compounds read low 0.972 | locus YER015W, strain faa2, active compounds read low 0.975 | locus YER016W, strain bim1, active compounds read low 0.988 | locus YER110C, active compounds read low 0.983 | locus YER111C, strain swi4, active compounds read low 0.975 | locus YER155C, strain BEM2 (second series), active compounds read low 1 | locus YER155C, strain BEM2, active compounds read low 1.01 | locus YER167W, strain BCK2, active compounds read low 1.02 | locus YFR010W, strain ubp6, active compounds read low 0.971 | locus YGL078C, strain dbp3, active compounds read low 0.982 | locus YGL086W, strain mad1, active compounds read low 0.988 | locus YGL167C, strain pmr1, active compounds read low 0.989 | locus YGL173C, strain kem1, active compounds read low 0.98 | locus YGL227W, strain vid30, active compounds read low 0.98 | locus YGL240W, strain doc1, active compounds read low 0.968 | locus YGL248W, strain PDE1, active compounds read low 1 | locus YGL253W, strain hxk2, active compounds read low 0.948 | locus YGR078C, strain PAC10, active compounds read low 1 | locus YGR135W, strain pre9, active compounds read low 0.969 | locus YGR252W, strain gcn5, active compounds read low 0.97 | locus YHR013C, strain ard1, active compounds read low 0.973 | locus YHR027C, strain rpn1, active compounds read low 0.983 | locus YHR030C, strain SLT2, active compounds read low 1.01 and 0.99 | locus YHR079C, strain IRE1 (second series), active compounds read low 0.988 | locus YHR079C, strain IRE1, active compounds read low 0.987 | locus YHR094C, strain hxt1, active compounds read low 0.987 | locus YHR129C, strain ARP1, active compounds read low 1.01 | locus YHR142W, strain chs7, active compounds read low 0.964 | locus YHR200W, strain rpn10, active compounds read low 0.989 | locus YIL066C, strain RNR3, active compounds read low 1.02 | locus YIL073C, strain SPO22, active compounds read low 0.988 | locus YIL125W, strain kgd1, active compounds read low 0.991 | locus YIR030C, strain dcg1, active compounds read low 0.975 | locus YJL092W, strain hpr5, active compounds read low 0.971 | locus YJL095W, strain BCK1 (second series), active compounds read low 0.982 | locus YJL095W, strain BCK1, active compounds read low 0.986 and 0.978 | locus YJL115W, strain asf1, active compounds read low 0.987 | locus YJL129C, strain trk1, active compounds read low 0.956 | locus YJL134W, strain LCB3, active compounds read low 1.01 | locus YJL154C, strain vps35, active compounds read low 0.99 | locus YJL164C, strain tpk1, active compounds read low 1.01 | locus YJL166W, strain qcr8, active compounds read low 0.98 | locus YJL168C, strain set2, active compounds read low 0.98 | locus YJL187C, strain SWE1 (second series), active compounds read low 0.997 | locus YJL187C, strain SWE1, active compounds read low 0.983 | locus YJR043C, strain POL32, active compounds read low 1.03 | locus YJR066W, strain TOR1, active compounds read low 0.946 | locus YKL009W, strain mrt4, active compounds read low 0.985 | locus YKL068W, active compounds read low 1 | locus YKL085W, strain MDH1 (second series), active compounds read low 0.993 | locus YKL085W, strain MDH1, active compounds read low 0.993 | locus YKL160W, strain elf1, active compounds read low 1.02 | locus YKR001C, strain vps1, active compounds read low 0.997 | locus YKR026C, strain gcn3, active compounds read low 0.977 | locus YKR091W, strain srl3, active compounds read low 0.983 | locus YLL001W, strain dnm1, active compounds read low 1 | locus YLL026W, active compounds read low 0.971 | locus YLL041C, strain sdh2, active compounds read low 0.976 | locus YLR027C, strain aat2, active compounds read low 0.968 | locus YLR039C, strain RIC1, active compounds read low 0.952 | locus YLR058C, strain SHM2, active compounds read low 1.01 | locus YLR102C, strain apc9, active compounds read low 0.982 | locus YLR113W, strain HOG1, active compounds read low 0.969 | locus YLR221C, strain rsa3, active compounds read low 0.975 | locus YLR258W, strain gsy2, active compounds read low 0.98 | locus YLR262C, strain YPT6 (second series), active compounds read low 1.01 | locus YLR268W, strain sec22, active compounds read low 1.01 | locus YLR320W, strain mms22, active compounds read low 0.993 | locus YLR330W, strain CHS5, active compounds read low 1.01 | locus YLR342W, strain FKS1, active compounds read low 0.977 | locus YLR357W, strain rsc2, active compounds read low 1 | locus YLR370C, strain arc18, active compounds read low 0.958 | locus YLR371W, strain rom2, active compounds read low 0.992 | locus YLR384C, strain iki3, active compounds read low 0.986 | locus YLR418C, strain cdc73, active compounds read low 0.955 | locus YML016C, strain PPZ1, active compounds read low 1.01 | locus YML032C, strain rad52, active compounds read low 1 | locus YML120C, strain ndi1, active compounds read low 0.959 | locus YML124C, strain tub3, active compounds read low 0.983 | locus YMR058W, strain fet3, active compounds read low 0.986 | locus YMR078C, strain ctf18, active compounds read low 0.985 | locus YMR125W, strain sto1, active compounds read low 0.993 | locus YMR129W, active compounds read low 0.992 | locus YMR205C, strain PFK2, active compounds read low 1.04 | locus YMR223W, strain ubp8, active compounds read low 0.971 | locus YMR231W, strain pep5, active compounds read low 0.948 | locus YMR263W, strain SAP30, active compounds read low 1.02 | locus YMR307W, strain GAS1, active compounds read low 0.922 | locus YNL067W, strain RPL9B, active compounds read low 0.999 | locus YNL071W, strain lat1, active compounds read low 0.987 | locus YNL153C, strain GIM3, active compounds read low 1 | locus YNL183C, strain NPR1, active compounds read low 0.962 | locus YNL209W, strain ssb2, active compounds read low 1.01 | locus YNL233W, strain BNI4, active compounds read low 0.992 | locus YNL248C, strain rpa49, active compounds read low 0.98 | locus YNL250W, strain rad50, active compounds read low 0.984 | locus YNL271C, strain bni1, active compounds read low 0.995 | locus YNL298W, strain CLA4, active compounds read low 1 | locus YNL307C, strain MCK1, active compounds read low 0.991 | locus YNL322C, strain KRE1 (second series), active compounds read low 0.962 | locus YNR049C, strain mso1, active compounds read low 0.981 | locus YNR052C, strain pop2, active compounds read low 0.983 | locus YOL006C, strain TOP1, active compounds read low 1.03 | locus YOL012C, strain htz1 0.912 | locus YOL147C, strain pex11, active compounds read low 0.989 | locus YOR001W, strain rrp6, active compounds read low 0.95 | locus YOR061W, strain CKA2, active compounds read low 1.01 | locus YOR069W, strain VPS5, active compounds read low 1 | locus YOR070C, strain gyp1, active compounds read low 0.984 | locus YOR080W, strain dia2, active compounds read low 0.963 | locus YOR083W, strain WHI5, active compounds read low 1.02 | locus YOR106W, strain vam3, active compounds read low 0.989 | locus YOR136W, strain idh2, active compounds read low 0.998 | locus YOR144C, strain elg1, active compounds read low 0.993 | locus YOR184W, strain ser1, active compounds read low 1.02 | locus YOR231W, strain MKK1, active compounds read low 0.998 | locus YOR265W, strain rbl2, active compounds read low 0.966 | locus YOR270C, strain vph1, active compounds read low 0.951 | locus YOR290C, strain snf2, active compounds read low 0.974 | locus YOR316C, strain cot1, active compounds read low 0.981 | locus YPL051W, strain arl3, active compounds read low 0.987 | locus YPL078C, strain atp4, active compounds read low 1.01 | locus YPL106C, strain sse1, active compounds read low 1.02 | locus YPL240C, strain hsp82, active compounds read low 0.967 | locus YPL241C, strain CIN2, active compounds read low 1.01 | locus YPL256C, strain CLN2, active compounds read low 0.967 | locus YPR119W, strain clb2, active compounds read low 0.981 | locus YPR141C, strain kar3, active compounds read low 0.987 | locus YPR163C, strain tif3, active compounds read low 0.994 | locus YPR167C, strain met16, active compounds read low 0.983 | strain wtn01, active compounds read low 1.02
